The record followed here is PubChem BioAssay (EPA / NIEHS).

Results filed as inconclusive are left out. The source made the active and inactive calls. Rule for the calls: active = hit-call score of the fitted dose curve at least 0.9, where 1 is the maximum; inconclusive = response in the unintended direction; inactive = score below 0.9. Where a SMILES comes first, the peptide text is derived from it. Bridges are numbered along the chain shown (N, C = ends).

The target in the first experiment is Cellular tumor antigen p53 (Homo sapiens) (UniProt P04637). Nature of the experiment: TOX21_p53_BLA_p5_ratio: Tox21 HCT-116 p53 Agonism Beta-lactamase Assay, Ratio, Phase 5 (AID 2283599). Summed up: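 Beta-lactamase reporter ratio (blue 460 nm over green 530 nm, 405 nm excitation) after 2 h CCF4-AM loading, in HCT-116 cells exposed 16 h at 37 C to compounds pinned at 217-fold dilution. Increases relative to DMSO baseline scored.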
Chain of Cellular tumor antigen p53 (Homo sapiens) (P04637 whole entry, looked up): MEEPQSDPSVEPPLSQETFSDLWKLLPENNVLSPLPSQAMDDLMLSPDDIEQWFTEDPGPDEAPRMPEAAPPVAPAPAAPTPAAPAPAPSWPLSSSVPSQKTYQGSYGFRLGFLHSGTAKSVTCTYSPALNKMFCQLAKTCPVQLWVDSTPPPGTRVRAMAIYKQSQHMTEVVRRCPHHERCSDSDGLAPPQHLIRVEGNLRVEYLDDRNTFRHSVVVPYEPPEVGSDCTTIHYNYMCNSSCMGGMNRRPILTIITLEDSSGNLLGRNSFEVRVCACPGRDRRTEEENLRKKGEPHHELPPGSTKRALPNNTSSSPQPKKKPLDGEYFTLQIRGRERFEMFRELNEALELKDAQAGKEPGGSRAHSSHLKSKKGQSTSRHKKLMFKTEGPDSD
As to `CC(O)CCCCn1c(=O)c2c(ncn2C)n(C)c1=O` (stereo not given), the result was inactive.
Regarding `CC(=O)c1ccc(C(C)=O)cc1`, the result was inactive.
In the case of `CCCCNC(=O)NCCCC`, the outcome was inactive.
The same measure, in the same setting: with `CN(C)C(=O)Oc1ccc[n+](C)c1` the entry was “inactive”; with `Cc1ccccc1C(=O)Nc1ccc(C(=O)N2CCCC(O)c3cc(Cl)ccc32)c(C)c1` (stereo not given), “inactive”.
In the case of `BrC(Br)C(Br)Br`, the result was inactive.
The same measure, in the same setting: in the case of `CCNS(=O)(=O)c1ccc(C)cc1` it was “inactive”; in that of `O[C@@H]1CO[C@H]2[C@@H]1OC[C@@H]2O`, “inactive”.
With `C[C@H]1O[C@H](O[C@H]2[C@H](O)[C@@H](O)[C@@H](O[C@H]3[C@H](O)[C@@H](O)[C@H](O)O[C@@H]3CO)O[C@@H]2CO)[C@H](O)[C@@H](O)[C@@H]1N[C@H]1C=C(CO)[C@@H](O)[C@H](O)[C@H]1O`, the result was inactive.
Still for that read-out and setting: in the case of `Cc1ccc(N)nc1` it was “inactive”; in that of `CC#N`, “inactive”; in that of `NCCCC(O)(P(=O)(O)O)P(=O)(O)O`, “inactive”.
On to `Cn1cnc2ncnc(N)c21`, for which the result was inactive.
On the same count and under the same terms, with `N[C@@H](CSCCCO)C(=O)O` the entry was “inactive”; with `COc1cc2c(cc1OC)C(C(C(=O)N(CCc1ccc(OC)c(OC)c1OC)CCc1ccc(OC)c(OC)c1OC)c1ccccc1)=NCC2` (stereo not given), “inactive”.
Still for that read-out and setting: with `C[C@](N)(Cc1ccc(O)cc1)C(=O)O` the entry was “inactive”; with `Cc1cc([N+](=O)[O-])ccc1N`, “inactive”.
The same measure, in the same setting: in the case of `CC1(C)OC[C@@H](COC(=O)CCc2ccc(OC[C@@H](O)CNCCNC(=O)N3CCOCC3)cc2)O1` it was “inactive”.
Turning to `CC1=C(/C=C/C(C)=C/C=C/C(C)=C/C=C/C=C(C)/C=C/C=C(C)/C=C/C2=C(C)C(=O)CCC2(C)C)C(C)(C)CCC1=O`, the outcome was inactive.
Take `NCCCC[C@H](NC(=O)[C@@H]1CCCN1C(=O)[C@@H]1CSSC[C@H](NC(=O)CNC(=O)CNC(=O)CN)C(=O)N[C@@H](Cc2ccc(O)cc2)C(=O)N[C@@H](Cc2ccccc2)C(=O)N[C@@H](CCC(N)=O)C(=O)N[C@@H](CC(N)=O)C(=O)N1)C(=O)NCC(N)=O` (H-GGGCYFQNCPKG-NH2; disulfide 4-9): the outcome was inactive.
On the same count and under the same terms, with `CN(C)CCCNCCCN` the entry was “inactive”; with `O=S(=O)(O)c1cccc(S(=O)(=O)O)c1`, “inactive”.
Still for that read-out and setting: with `O=c1oc2c(O)c(O)cc3c(=O)oc4c(O)c(O)cc1c4c23` the entry was “inactive”.
Take `O=C(O)c1cc(C(=O)O)cc(C(=O)O)c1`: the outcome was inactive.
For the compound `O=P(O)(O)OP(=O)(O)OP(=O)(O)O`, the outcome was inactive.
Still for that read-out and setting: with `CC(=O)c1cnccn1` the entry was “inactive”.
For `Cc1ccc(S(=O)(=O)NC(=O)NC2CCCC2)cc1`, the outcome was inactive.
As to `CO[C@H]1O[C@@H]2O[C@@]3(C)CC[C@H]4[C@H](C)CC[C@@H]([C@H]1C)[C@@]24OO3`, the outcome was inactive.

System in the next experiment: not listed separately
In words: TOX21_p53_BLA_p5_viability: Viability Assessment in the Tox21 HCT-116 p53 Agonism Beta-lactamase Assay, Phase 5 (AID 2283600). Summed up:
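Seeded cells (4000/well) settle 5 h before compound addition. Plates then incubate 16 h at 37C, receive FRET substrate for 2 h, and finally CellTiter-Glo, with luminescence measured after a 30 min room-temperature incubation.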
`CC(=O)c1ccc(C(C)=O)cc1`: the call was inactive.
Consider `CCCCNC(=O)NCCCC`, for which the compound was classed as inactive.
Still for that read-out and setting: in the case of `CN(C)C(=O)Oc1ccc[n+](C)c1` it was “inactive”; in that of `Cc1ccccc1C(=O)Nc1ccc(C(=O)N2CCCC(O)c3cc(Cl)ccc32)c(C)c1` (stereo not given), “inactive”.
As to `BrC(Br)C(Br)Br`, the outcome was inactive.
Same read-out and setting: in the case of `CCNS(=O)(=O)c1ccc(C)cc1` it was “inactive”; in that of `O[C@@H]1CO[C@H]2[C@@H]1OC[C@@H]2O`, “inactive”.
Turning to `O=C(O)c1ccc(NC(=O)[C@H](Cc2ccc(O)cc2)NC(=O)c2ccccc2)cc1`, the call was inactive.
Still for that read-out and setting: in the case of `Cc1ccc(N)nc1` it was “inactive”; in that of `CCOC(=O)[C@H](CCc1ccccc1)N[C@@H](C)C(=O)N1Cc2cc(OC)c(OC)cc2C[C@H]1C(=O)O`, “inactive”.
With `NCCCC(O)(P(=O)(O)O)P(=O)(O)O`, the result was inactive.
In the case of `Cn1cnc2ncnc(N)c21`, the compound was called inactive.
The same measure, in the same setting: with `N[C@@H](CSCCCO)C(=O)O` the entry was “inactive”.
Same read-out and setting: with `COc1cc2c(cc1OC)C(C(C(=O)N(CCc1ccc(OC)c(OC)c1OC)CCc1ccc(OC)c(OC)c1OC)c1ccccc1)=NCC2` (stereo not given) the entry was “inactive”.
The same measure, in the same setting: with `C[C@](N)(Cc1ccc(O)cc1)C(=O)O` the entry was “inactive”; with `CCCCOc1ccc(OCCCN2CCOCC2)cc1`, “inactive”; with `CC1(C)OC[C@@H](COC(=O)CCc2ccc(OC[C@@H](O)CNCCNC(=O)N3CCOCC3)cc2)O1`, “inactive”.
With `N[C@H]1CN(c2c(F)cc3c(=O)c(C(=O)O)cn(C4C[C@H]4F)c3c2Cl)CC12CC2` (stereo not given in full), the result was inactive.
In the case of `CC1=C(/C=C/C(C)=C/C=C/C(C)=C/C=C/C=C(C)/C=C/C=C(C)/C=C/C2=C(C)C(=O)CCC2(C)C)C(C)(C)CCC1=O`, the compound was called inactive.
Turning to `CN(C)CCCNCCCN`, the call was inactive.
On the same count and under the same terms, in the case of `C=C1C(=O)O[C@H]2[C@H]1CC/C(C)=C/CC[C@@]1(C)O[C@@H]21` it was “inactive”; in that of `O=C(Cn1c(=O)sc2ccc(Cl)cc21)N1CCN(CCO)CC1`, “inactive”.
Same read-out and setting: with `O=S(=O)(O)c1cccc(S(=O)(=O)O)c1` the entry was “inactive”; with `CC1CCCCN1CCCOC(=O)c1ccccc1` (stereo not given), “inactive”.
`O=P(O)(O)OP(=O)(O)OP(=O)(O)O`: the compound was called inactive.
`NCc1ccc(S(N)(=O)=O)cc1`: the call was inactive.
`Cc1ccc(S(=O)(=O)NC(=O)NC2CCCC2)cc1`: the outcome was inactive.
On the same count and under the same terms, with `COc1cc(Cl)ccc1Cl` the entry was “inactive”.

The target of the next experiment is Cellular tumor antigen p53 (Homo sapiens) (UniProt P04637). In words: TOX21_p53_BLA_p4_ratio: Tox21 HCT-116 p53 Agonism Beta-lactamase Assay, Ratio, Phase 4 (AID 2283601). In short, it runs like this:
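Signal is the blue/green (460nm/530nm) ratio of cleaved versus uncleaved CCF4-AM substrate, read after 2 h substrate loading. Cells were HCT116 carrying the p53-responsive beta-lactamase reporter, dosed 16 h at 37C, 5% CO2; CellTiter-Glo measured in parallel.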
For `CC(O)CCCCn1c(=O)c2c(ncn2C)n(C)c1=O` (stereo not given), the result was inactive.
Same read-out and setting: with `CCCCNC(=O)NCCCC` the entry was “inactive”; with `CN(C)C(=O)Oc1ccc[n+](C)c1`, “inactive”.
Still for that read-out and setting: with `CN[C@@H]1[C@@H](O)[C@@H](O[C@@H]2[C@@H](O)[C@H](O[C@H]3O[C@H](CN)[C@@H](O)[C@H](O)[C@H]3O)[C@@H](N)C[C@H]2NC(=O)C(O)CN)OC[C@]1(C)O` (stereo not given in full) the entry was “inactive”; with `O[C@@H]1CO[C@H]2[C@@H]1OC[C@@H]2O`, “inactive”; with `O=C(O)c1ccc(NC(=O)[C@H](Cc2ccc(O)cc2)NC(=O)c2ccccc2)cc1`, “inactive”.
In the case of `C[C@H]1O[C@H](O[C@H]2[C@H](O)[C@@H](O)[C@@H](O[C@H]3[C@H](O)[C@@H](O)[C@H](O)O[C@@H]3CO)O[C@@H]2CO)[C@H](O)[C@@H](O)[C@@H]1N[C@H]1C=C(CO)[C@@H](O)[C@H](O)[C@H]1O`, the result was inactive.
As for `Cc1ccc(N)nc1`, the outcome was inactive.
The same measure, in the same setting: in the case of `Cn1cnc2ncnc(N)c21` it was “inactive”; in that of `N[C@@H](CSCCCO)C(=O)O`, “inactive”; in that of `COc1cc2c(cc1OC)C(C(C(=O)N(CCc1ccc(OC)c(OC)c1OC)CCc1ccc(OC)c(OC)c1OC)c1ccccc1)=NCC2` (stereo not given), “inactive”.
On the same count and under the same terms, in the case of `Cc1cc([N+](=O)[O-])ccc1N` it was “inactive”; in that of `CCCCOc1ccc(OCCCN2CCOCC2)cc1`, “inactive”.
Same read-out and setting: with `CC1(C)OC[C@@H](COC(=O)CCc2ccc(OC[C@@H](O)CNCCNC(=O)N3CCOCC3)cc2)O1` the entry was “inactive”; with `N[C@H]1CN(c2c(F)cc3c(=O)c(C(=O)O)cn(C4C[C@H]4F)c3c2Cl)CC12CC2` (stereo not given in full), “inactive”.
On to `CC1=C(/C=C/C(C)=C/C=C/C(C)=C/C=C/C=C(C)/C=C/C=C(C)/C=C/C2=C(C)C(=O)CCC2(C)C)C(C)(C)CCC1=O`, for which the outcome was inactive.
For `O=C(Cn1c(=O)sc2ccc(Cl)cc21)N1CCN(CCO)CC1`, the outcome was inactive.
The same measure, in the same setting: in the case of `O=S(=O)(O)c1cccc(S(=O)(=O)O)c1` it was “inactive”; in that of `O=C(O)c1cc(C(=O)O)cc(C(=O)O)c1`, “inactive”; in that of `CC1CCCCN1CCCOC(=O)c1ccccc1` (stereo not given), “inactive”.
Same read-out and setting: in the case of `O=P(O)(O)OP(=O)(O)OP(=O)(O)O` it was “inactive”; in that of `CC(=O)c1cnccn1`, “inactive”; in that of `Cc1ccc(S(=O)(=O)NC(=O)NC2CCCC2)cc1`, “inactive”.
Consider `CO[C@H]1O[C@@H]2O[C@@]3(C)CC[C@H]4[C@H](C)CC[C@@H]([C@H]1C)[C@@]24OO3`, for which the result was inactive.
